Laboratory results: PubChem BioAssay
Calls of active or inactive are those of the source.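 How the source made its calls, unless noted: active means mean z-score across replicates of 1.96 or higher in either the MELAS or the Rieske mutant cell line; inactive means the rest.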

Key:
[1] = viability loss with induced miR-34 in A549 – imaging, A549 dox-inducible miR-34, nuclei and caspase counts, primary screen (AID 1347080;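 active means compounds whose cell count with miR-34 switched on is under 0.7 times the count with it off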); settings: A549 miR-34 inducible, Hoechst nuclei count, 48 h
[2] = MELAS cybrid and Rieske KO viability enhancers – cell-based, MELAS cybrids, Rieske KO mouse fibroblasts, CellTiter-Glo, primary screen (AID 1508586); settings: low glucose;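 further: z relative to plate mean and SD of compound and empty wells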
[3] = stronger effect = lower value, cell number ratio, induced over uninduced
[4] = measured here: relative caspase fold change +Dox/-Dox
[5] = measured here: total cells with miR-34 induction, stronger effect = lower value
[6] = measured here: total cells without miR-34 induction
[7] = MELAS cybrid survival, CellTiter-Glo 48 h, stronger effect = higher value
[8] = Rieske KO mouse fibroblast survival, CellTiter-Glo 72 h
Further: test concentration not given here.

CCOC(=O)c1ccc(NC2CCCCC2)c(N)c1
fold change [1, 3]: 0.937 (inactive)
fold change [1, 4]: 0.358
cell count [1, 5]: 7670
cell count [1, 6]: 8180
z-score [2, 7]: -0.371 (inactive)
z-score [2, 8]: 0.61

Cc1ccc(Cl)cc1N(CC(=O)Nc1c(F)cccc1F)S(C)(=O)=O
fold change [1, 3]: 0.888 (inactive)
fold change [1, 4]: 0.518
cell count [1, 5]: 8090
cell count [1, 6]: 9110
z-score [2, 7]: -0.403 (inactive)
z-score [2, 8]: 0.642

Cc1cc(Nc2nc(NC(C)c3ncc(F)cn3)ncc2Cl)n[nH]1 (stereo not drawn)
fold change [1, 3]: 1.07 (inactive)
fold change [1, 4]: 1.17
cell count [1, 5]: 1380
cell count [1, 6]: 1290
z-score [2, 7]: 0.54 (inactive)
z-score [2, 8]: -3.57

OCc1ccccc1OC1OC(CO)C(O)C(O)C1O (stereo not drawn)
fold change [1, 3]: 0.944 (inactive)
fold change [1, 4]: 0.784
cell count [1, 5]: 9350
cell count [1, 6]: 9900
z-score [2, 7]: -0.348 (inactive)
z-score [2, 8]: 0.733

FC(F)(F)c1ccc(C=Cc2nc(COc3ccc(CCCCn4ccnn4)cc3)co2)cc1
fold change [1, 3]: 0.766 (inactive)
fold change [1, 4]: 1.23
cell count [1, 5]: 4190
cell count [1, 6]: 5470
z-score [2, 7]: -0.189 (inactive)
z-score [2, 8]: -0.508

CCCC(C)NC(=O)c1ccc(Cl)c(Cl)c1 (stereo not drawn)
fold change [1, 3]: 0.868 (inactive)
fold change [1, 4]: 0.485
cell count [1, 5]: 8950
cell count [1, 6]: 10300
z-score [2, 7]: -0.371 (inactive)
z-score [2, 8]: 0.701

CC1(C)O[C@@H]2C[C@H]3[C@@H]4CCC5=CC(=O)C=C[C@]5(C)[C@@H]4C(O)C[C@]3(C)[C@@]2(C(=O)CO)O1 (stereo partly drawn)
fold change [1, 3]: 0.87 (inactive)
fold change [1, 4]: 1.16
cell count [1, 5]: 5200
cell count [1, 6]: 5970
z-score [2, 7]: -0.511 (inactive)
z-score [2, 8]: -0.393

O=C(O)CCCN1CCC(OC(c2ccc(Cl)cc2)c2ccccn2)CC1 (stereo not drawn)
fold change [1, 3]: 0.967 (inactive)
fold change [1, 4]: 1.77
cell count [1, 5]: 8100
cell count [1, 6]: 8370
z-score [2, 7]: 0.387 (inactive)
z-score [2, 8]: -0.496

O=C1c2ccc(Nc3ccc(F)cc3F)cc2CCc2ccc(OCC(O)CO)cc21 (stereo not drawn)
fold change [1, 3]: 0.924 (inactive)
fold change [1, 4]: 0.413
cell count [1, 5]: 6890
cell count [1, 6]: 7450
z-score [2, 7]: -0.55 (inactive)
z-score [2, 8]: 0.56

CC(=O)C1CC[C@H]2[C@@H]3CCC4=CC(=O)CC[C@]4(C)[C@@H]3CC[C@]12C (stereo partly drawn)
fold change [1, 3]: 0.844 (inactive)
fold change [1, 4]: 1.47
cell count [1, 5]: 7050
cell count [1, 6]: 8360
z-score [2, 7]: -0.493 (inactive)
z-score [2, 8]: -0.487

O=C(O)c1cc(I)ccc1NC(=O)C(Cc1ccccc1)NCc1ccccc1 (stereo not drawn)
fold change [1, 3]: 0.835 (inactive)
fold change [1, 4]: 0.632
cell count [1, 5]: 8450
cell count [1, 6]: 10100
z-score [2, 7]: -0.035 (inactive)
z-score [2, 8]: 1.09

CNC(=C[N+](=O)[O-])NCCSCc1ccc(CN(C)C)o1
fold change [1, 3]: 0.921 (inactive)
fold change [1, 4]: 0.82
cell count [1, 5]: 7800
cell count [1, 6]: 8470
z-score [2, 7]: -0.3 (inactive)
z-score [2, 8]: -0.112

CC(=O)NC1C(N=C(N)N)C=C(C(=O)O)O[C@H]1C(O)C(O)CO (stereo partly drawn)
fold change [1, 3]: 0.903 (inactive)
fold change [1, 4]: 0.622
cell count [1, 5]: 9700
cell count [1, 6]: 10700
z-score [2, 7]: -0.333 (inactive)
z-score [2, 8]: 0.922

CC1OC(OC2C(Oc3cc(O)c4c(c3)OC(c3ccc(O)cc3)CC4=O)OC(CO)C(O)C2O)C(O)C(O)C1O (stereo not drawn)
fold change [1, 3]: 1 (inactive)
fold change [1, 4]: 0.741
cell count [1, 5]: 8310
cell count [1, 6]: 8300
z-score [2, 7]: -0.421 (inactive)
z-score [2, 8]: -0.0851

CC1(C)O[C@@H]2C[C@H]3[C@@H]4C[C@@H](F)C5=CC(=O)C=C[C@]5(C)[C@]4(F)C(O)C[C@]3(C)[C@@]2(C(=O)CO)O1 (stereo partly drawn)
fold change [1, 3]: 0.861 (inactive)
fold change [1, 4]: 0.94
cell count [1, 5]: 5980
cell count [1, 6]: 6950
z-score [2, 7]: -0.367 (inactive)
z-score [2, 8]: -0.28

C[C@]12CCC(O)CC1=CCC1C2CC[C@]2(C)C(n3cnc4ccccc43)=CCC12 (stereo partly drawn)
fold change [1, 3]: 0.927 (inactive)
fold change [1, 4]: 0.715
cell count [1, 5]: 7740
cell count [1, 6]: 8340
z-score [2, 7]: -0.32 (inactive)
z-score [2, 8]: -0.165

N#CC(=Cc1ccc(O)c(O)c1)C(=O)NCc1ccccc1
fold change [1, 3]: 0.901 (inactive)
fold change [1, 4]: 1.14
cell count [1, 5]: 6440
cell count [1, 6]: 7150
z-score [2, 7]: -0.517 (inactive)
z-score [2, 8]: 0.15

O=C(c1ccccc1)c1ccc2nc(NC(=O)c3csc(C4CCN(c5ncnc6ccsc56)CC4)n3)[nH]c2c1
fold change [1, 3]: 1.1 (inactive)
fold change [1, 4]: 0.341
cell count [1, 5]: 2690
cell count [1, 6]: 2460
z-score [2, 7]: -0.654 (inactive)
z-score [2, 8]: -0.043

O=C(CCCCCCC(=O)Nc1ccc(C2OC(CSc3nc(-c4ccccc4)c(-c4ccccc4)o3)CC(c3ccc(CO)cc3)O2)cc1)NO (stereo not drawn)
fold change [1, 3]: 0.92 (inactive)
fold change [1, 4]: 0.644
cell count [1, 5]: 6200
cell count [1, 6]: 6750
z-score [2, 7]: -0.366 (inactive)
z-score [2, 8]: 1.07

CC1C(NC(=O)C(=NOC(C)(C)C(=O)O)c2csc(N)n2)C(=O)N1S(=O)(=O)O (stereo not drawn)
fold change [1, 3]: 0.929 (inactive)
fold change [1, 4]: 0.823
cell count [1, 5]: 7110
cell count [1, 6]: 7650
z-score [2, 7]: -0.398 (inactive)
z-score [2, 8]: 0.579

C[C@@]12CC[C@H]3c4ccc(O)cc4CC(CCCCCCCCCS(=O)CCCC(F)(F)C(F)(F)F)[C@H]3[C@@H]1CCC2O (stereo partly drawn)
fold change [1, 3]: 0.975 (inactive)
fold change [1, 4]: 0.957
cell count [1, 5]: 4560
cell count [1, 6]: 4680
z-score [2, 7]: -0.569 (inactive)
z-score [2, 8]: 0.522

CCCCc1nc2cc(C=CC(=O)NO)ccc2n1CCN(CC)CC
fold change [1, 3]: 1.12 (inactive)
fold change [1, 4]: 0.731
cell count [1, 5]: 1070
cell count [1, 6]: 951
z-score [2, 7]: 0.665 (inactive)
z-score [2, 8]: -0.474

CC(=Cc1ccccc1)C=C1SC(=S)N(CC(=O)O)C1=O
fold change [1, 3]: 0.909 (inactive)
fold change [1, 4]: 0.759
cell count [1, 5]: 8290
cell count [1, 6]: 9130
z-score [2, 7]: -0.0963 (inactive)
z-score [2, 8]: 0.707

CC(C)n1c(C=CC(O)CC(O)CC(=O)O)c(-c2ccc(F)cc2)c2ccccc21 (stereo not drawn)
fold change [1, 3]: 1.12 (inactive)
fold change [1, 4]: 0.928
cell count [1, 5]: 1580
cell count [1, 6]: 1410
z-score [2, 7]: 0.699 (inactive)
z-score [2, 8]: -1.97

O=C(O)C1=COC(OC2OC(CO)C(O)C(O)C2O)[C@@H]2C(CO)=CC[C@H]12 (stereo partly drawn)
fold change [1, 3]: 0.954 (inactive)
fold change [1, 4]: 1.02
cell count [1, 5]: 9820
cell count [1, 6]: 10300
z-score [2, 7]: -0.392 (inactive)
z-score [2, 8]: 0.447

c1ccc(NCc2ccc(CNc3ccccn3)cc2)nc1
fold change [1, 3]: 0.944 (inactive)
fold change [1, 4]: 0.525
cell count [1, 5]: 7360
cell count [1, 6]: 7790
z-score [2, 7]: -0.161 (inactive)
z-score [2, 8]: -0.0229

NC(=O)N1CCC(CC(=O)N2CCC(C3c4ncc(Br)cc4CCc4cc(Cl)cc(Br)c43)CC2)CC1 (stereo not drawn)
fold change [1, 3]: 1.04 (inactive)
fold change [1, 4]: 0.678
cell count [1, 5]: 5310
cell count [1, 6]: 5110
z-score [2, 7]: -0.458 (inactive)
z-score [2, 8]: 0.637

C=C1C(=CC=C2CCC[C@@]3(C)[C@H]2CC[C@H]3C(C)C=CC(C)C(C)C)CC(O)CC1O (stereo partly drawn)
fold change [1, 3]: 0.932 (inactive)
fold change [1, 4]: 0.78
cell count [1, 5]: 7360
cell count [1, 6]: 7890
z-score [2, 7]: -0.45 (inactive)
z-score [2, 8]: 1.18

C[C@]12CC[C@H]3c4ccc(O)cc4CC[C@H]3[C@@H]1CCC2O (stereo partly drawn)
fold change [1, 3]: 0.784 (inactive)
fold change [1, 4]: 0.957
cell count [1, 5]: 6520
cell count [1, 6]: 8310
z-score [2, 7]: -0.389 (inactive)
z-score [2, 8]: -0.286

Nc1nc2c(ncn2C2OC(CO)C(O)C2O)c(=O)[nH]1 (stereo not drawn)
fold change [1, 3]: 0.891 (inactive)
fold change [1, 4]: 0.755
cell count [1, 5]: 8140
cell count [1, 6]: 9140
z-score [2, 7]: -0.357 (inactive)
z-score [2, 8]: -0.0165

O=C(Nc1cccc(Cl)c1)c1ccccn1
fold change [1, 3]: 0.981 (inactive)
fold change [1, 4]: 0.991
cell count [1, 5]: 7550
cell count [1, 6]: 7700
z-score [2, 7]: 0.406 (inactive)
z-score [2, 8]: -0.326

CC(C)NCC(C(=O)N1CCN(c2ncnc3c2C(C)CC3O)CC1)c1ccc(Cl)cc1 (stereo not drawn)
fold change [1, 3]: 1.1 (inactive)
fold change [1, 4]: 0.724
cell count [1, 5]: 7580
cell count [1, 6]: 6900
z-score [2, 7]: -0.408 (inactive)
z-score [2, 8]: 0.0437

NC(N)=NN=Cc1c(Cl)cccc1Cl
fold change [1, 3]: 0.921 (inactive)
fold change [1, 4]: 0.613
cell count [1, 5]: 8130
cell count [1, 6]: 8830
z-score [2, 7]: -0.139 (inactive)
z-score [2, 8]: -0.245

C#C[C@@]1(O)CC[C@H]2[C@@H]3CCc4cc(OC)ccc4[C@@H]3CC[C@@]21C
fold change [1, 3]: 0.921 (inactive)
fold change [1, 4]: 0.824
cell count [1, 5]: 7730
cell count [1, 6]: 8400
z-score [2, 7]: -0.343 (inactive)
z-score [2, 8]: 0.814

CCNC(=O)CCCC=CCC1C(O)CC(O)C1C=CC(O)CCc1ccccc1 (stereo not drawn)
fold change [1, 3]: 0.925 (inactive)
fold change [1, 4]: 0.991
cell count [1, 5]: 6700
cell count [1, 6]: 7250
z-score [2, 7]: -0.401 (inactive)
z-score [2, 8]: -0.137

C=CC[N+]1(C2C[C@H]3[C@@H]4CC[C@H]5CC(O)C(N6CCOCC6)C[C@]5(C)[C@@H]4CC[C@]3(C)C2OC(C)=O)CCCC1 (stereo partly drawn)
fold change [1, 3]: 0.951 (inactive)
fold change [1, 4]: 0.974
cell count [1, 5]: 8100
cell count [1, 6]: 8520
z-score [2, 7]: -0.403 (inactive)
z-score [2, 8]: 0.424

CCC1OC(=O)C(C)C(OC2C[C@@](C)(OC)C(O)C(C)O2)C(C)C(OC2OC(C)CC(N(C)C)C2O)[C@@](C)(O)CC(C)C(=O)C(C)C(O)[C@]1(C)O (stereo partly drawn)
fold change [1, 3]: 0.879 (inactive)
fold change [1, 4]: 1.14
cell count [1, 5]: 7750
cell count [1, 6]: 8820
z-score [2, 7]: -0.0604 (inactive)
z-score [2, 8]: 0.782

CCOC(=O)C(CCc1ccccc1)NC(C)C(=O)N1Cc2cc(OC)c(OC)cc2CC1C(=O)O (stereo not drawn)
fold change [1, 3]: 0.97 (inactive)
fold change [1, 4]: 0.414
cell count [1, 5]: 7830
cell count [1, 6]: 8070
z-score [2, 7]: -0.293 (inactive)
z-score [2, 8]: -0.111
